Test systems include SR leukemia; RPMI-8226 leukemia; OVCAR-8 ovarian; OVCAR-5 ovarian; OVCAR-4 ovarian; SK-OV-3 ovarian; IGROV1 ovarian; OVCAR-3 ovarian; HS 578T breast; NCI/ADR-RES ovarian; T-47D breast; BT-549 breast; MDA-MB-435 melanoma; SW-620 colon; HCT-116 colon; HCC-2998 colon; KM12 colon; MCF7 breast.
Common to all, as to assay: NCI-60 one-dose screen, 48 h (100 = growth as untreated, 0 = no growth, -100 = all killed)
Common to all, as to details: 10 µM unless noted

Here are results for nine compounds from PubChem BioAssay (NCI).

This is part of a sample that, as a whole, favours compounds with a hit. Of some 83,000 tested, about 20% had one in any assay.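 Negative percent growth values reflect cell death: -40 means 40% of the cells present at the start died, and -100 means all died.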 Values without a mark were called inactive. Calls of active or inactive are those of the source. Rule for the calls: active = growth percent below 10; inactive = the rest.

As to `O=S(=O)(Nc1cccc2ccccc12)c1ccc(-c2cnc(C3CC3)o2)cc1`, the growth was 21.2% with SR leukemia; 14.4% in the assay on RPMI-8226 leukemia; 28.5% in the assay on OVCAR-8 ovarian; 42.6% in the assay on OVCAR-5 ovarian; 64.1% in the assay with OVCAR-4 ovarian; 71.3% in the assay with SK-OV-3 ovarian. In addition, the growth in the assay on IGROV1 ovarian is 23.4%; with OVCAR-3 ovarian it was 7.12% (active); in the assay on HS 578T breast it was 39.1%; in the assay on NCI/ADR-RES ovarian it was 7.22% (active); with T-47D breast, 62.4%; in the assay with BT-549 breast, 21.3%. Moreover, the growth is -39.9% (active) in the assay on MDA-MB-435 melanoma; 24.6% in the assay with SW-620 colon; 12.4% with HCT-116 colon; 21.3% in the assay with HCC-2998 colon; 10.7% in the assay with KM12 colon.
As to `CCc1nn2c(C)cc(C)nc2c1Cc1ccc(/C=C/CN2CCN(CCOCCOCCN3CCN(C/C=C/c4ccc(Cc5c(CC)nn6c(C)cc(C)nc56)cc4)CC3)CC2)cc1`, the growth with SR leukemia was -30.9% (active); in the assay with RPMI-8226 leukemia it was -41.9% (active); in the assay with OVCAR-8 ovarian, 19.1%; in the assay with OVCAR-5 ovarian, 28.2%; with OVCAR-4 ovarian it was 25.9%; in the assay on SK-OV-3 ovarian, 85.2%. Also, the growth in the assay on IGROV1 ovarian is 4.6% (active); in the assay on OVCAR-3 ovarian, -60.4% (active); in the assay on HS 578T breast, -39.4% (active); with NCI/ADR-RES ovarian, 23.2%; in the assay with T-47D breast it was -36.4% (active); in the assay with BT-549 breast it was 79.7%. Besides, the growth in the assay on MDA-MB-435 melanoma was -78.3% (active); in the assay with MCF7 breast, -85.8% (active); with HCT-116 colon, -84.1% (active); in the assay on HCC-2998 colon, -61.9% (active); with KM12 colon, 35.2%.
With `O=C(Nc1ccc(Br)cc1)Nc1nc2ccc([N+](=O)[O-])cc2s1`, the growth with SR leukemia was -27.9% (active); with RPMI-8226 leukemia, -35% (active); in the assay with OVCAR-8 ovarian, 8.82% (active); in the assay with OVCAR-5 ovarian it was 19.4%; in the assay on OVCAR-4 ovarian, -10.6% (active); in the assay with SK-OV-3 ovarian, -5.7% (active). Further, the growth in the assay on IGROV1 ovarian is 21.8%; with OVCAR-3 ovarian it was -5.56% (active); with HS 578T breast, -3.63% (active); in the assay on NCI/ADR-RES ovarian it was 3.27% (active); in the assay with T-47D breast it was -19% (active); in the assay on BT-549 breast, -21.5% (active). Besides, the growth was -9.22% (active) with MDA-MB-435 melanoma; 1.05% (active) in the assay on MCF7 breast; 2.73% (active) in the assay on HCT-116 colon; 1.25% (active) with HCC-2998 colon; 0.616% (active) in the assay with KM12 colon.
Consider `Cn1cc(-c2nnc(N)nc2-c2c[nH]c3ccc(F)cc23)c2cc(F)ccc21`, for which the growth with SR leukemia was 41.1%; with RPMI-8226 leukemia it was 65.6%; in the assay on OVCAR-8 ovarian it was 90.3%; in the assay with OVCAR-5 ovarian it was 109%; with OVCAR-4 ovarian, 98.4%; in the assay with SK-OV-3 ovarian, 88.4%. Also, the growth in the assay with IGROV1 ovarian is 35.7%; in the assay on OVCAR-3 ovarian, 78.6%; with HS 578T breast, 84.1%; in the assay with NCI/ADR-RES ovarian, 86.7%; in the assay on T-47D breast, 26.1%; in the assay with BT-549 breast, 71.2%. In addition, the growth is 94.8% in the assay with MDA-MB-435 melanoma; 59.8% in the assay with SW-620 colon; 62.1% in the assay on HCT-116 colon; 93.1% with HCC-2998 colon; 74.5% in the assay with KM12 colon.
With `COc1ccc(S(=O)(=O)NCCCNc2nccc(-c3cn(C(C)(C)C)nc3-c3ccc(Cl)c(OC)c3)n2)cc1`, the growth in the assay on SR leukemia is 48.8%; with RPMI-8226 leukemia it was 84.7%; with OVCAR-8 ovarian it was 87.9%; with OVCAR-5 ovarian it was 90.3%; with OVCAR-4 ovarian, 58.9%; in the assay with SK-OV-3 ovarian, 103%. The growth was 57.9% in the assay on IGROV1 ovarian; 97.5% with OVCAR-3 ovarian; 82.9% in the assay with HS 578T breast; 87.8% in the assay on NCI/ADR-RES ovarian; 77.3% with T-47D breast; 89.6% in the assay on MDA-MB-435 melanoma. The growth with SW-620 colon was 99.3%; in the assay with MCF7 breast it was 82.4%; in the assay with HCT-116 colon, 66.6%; with HCC-2998 colon, 124%; in the assay on KM12 colon, 93%.
Take `Cc1ccc(CSc2nc(-c3ccc(Cl)cc3)c(C#N)c(N3CCOCC3)n2)cc1`: the growth in the assay with SR leukemia is 85.6%; with RPMI-8226 leukemia, 82.2%; in the assay with OVCAR-8 ovarian, 97.2%; in the assay with OVCAR-5 ovarian, 100%; in the assay on OVCAR-4 ovarian it was 89.8%; in the assay on SK-OV-3 ovarian, 98.2%. For the same compound, the growth in the assay with IGROV1 ovarian was 106%; with HS 578T breast it was 107%; in the assay on NCI/ADR-RES ovarian, 94.8%; in the assay with T-47D breast, 79%; in the assay with BT-549 breast, 115%; in the assay on MDA-MB-435 melanoma, 94.8%. Further, the growth in the assay with SW-620 colon is 96%; in the assay on MCF7 breast, 88.6%; with HCT-116 colon, 90%; in the assay with HCC-2998 colon it was 104%; with KM12 colon it was 96.5%.
Regarding `CNC(=O)c1cc(-n2ccc3cc(NC(=O)Nc4ccc(N5CCOCC5)c(C(F)(F)F)c4)ccc32)ccn1`, the growth in the assay with SR leukemia was 9.16% (active); with RPMI-8226 leukemia it was -26.7% (active); in the assay on OVCAR-8 ovarian it was 60.6%; with OVCAR-5 ovarian it was 65.1%; in the assay with OVCAR-4 ovarian it was 40.6%; in the assay on SK-OV-3 ovarian it was 102%. Further, the growth was 32.3% in the assay on IGROV1 ovarian; 76.4% in the assay with OVCAR-3 ovarian; 32.2% with HS 578T breast; 47.9% in the assay on NCI/ADR-RES ovarian; 47% in the assay on T-47D breast; 40.2% in the assay with MDA-MB-435 melanoma. Further, the growth was 62.5% in the assay with SW-620 colon; 35.3% with MCF7 breast; 20.5% in the assay with HCT-116 colon; 87.4% in the assay with HCC-2998 colon; 7.44% (active) in the assay with KM12 colon.
With `COc1cc(-c2nn(C(C)(C)C)cc2-c2ccnc(NCCCNS(=O)(=O)c3ccc(F)cc3)n2)ccc1Cl`, the growth in the assay on SR leukemia is 48.8%; in the assay with RPMI-8226 leukemia, 75.1%; in the assay with OVCAR-8 ovarian it was 89.2%; in the assay with OVCAR-5 ovarian, 82.3%; in the assay with OVCAR-4 ovarian, 54.2%; in the assay on SK-OV-3 ovarian it was 104%. For the same compound, the growth was 61.6% in the assay with IGROV1 ovarian; 90.7% in the assay with OVCAR-3 ovarian; 81% in the assay with HS 578T breast; 79.9% in the assay on NCI/ADR-RES ovarian; 85.1% in the assay on T-47D breast; 75% with MDA-MB-435 melanoma. Also, the growth in the assay with SW-620 colon is 95.9%; with MCF7 breast, 74.3%; with HCT-116 colon, 56.1%; in the assay on HCC-2998 colon, 108%; in the assay on KM12 colon, 78.5%.
For the compound `O=C1[C@@H]2Cc3c([nH]c4ccccc34)[C@H](c3c(Cl)cccc3Cl)N2C(=O)CN1C1CCN(CC2CCCCC2)CC1`, the growth in the assay on SR leukemia was -0.527% (active); with RPMI-8226 leukemia it was 38.4%; with OVCAR-8 ovarian, 88.1%; in the assay on OVCAR-5 ovarian, 93.4%; in the assay with OVCAR-4 ovarian, 90.2%; with SK-OV-3 ovarian, 123%. For the same compound, the growth in the assay on IGROV1 ovarian is 58.4%; in the assay on OVCAR-3 ovarian it was 20.3%; with HS 578T breast, 18.7%; in the assay with NCI/ADR-RES ovarian it was 74.9%; in the assay on T-47D breast, 61%; in the assay with BT-549 breast, 63.2%. The growth in the assay on MDA-MB-435 melanoma is 73.6%; with MCF7 breast it was 18.4%; in the assay with HCT-116 colon, 4.3% (active); in the assay on HCC-2998 colon, 73.4%; with KM12 colon, 68.7%.
